# Assay outcomes from PubChem BioAssay.
# HIF-2a block: inhibitors of HIF-2a; inhibition, % at 18.8 µM; 786-0 RCC cells HIF-2a reporter, luciferase luminescence, overnight; 0.72% of 360,000 active;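 active means inhibition of the luminescence signal of 40% or more relative to plate controls, in a single-dose primary screen at 18.75 µM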
# TRPM1 prom inh: inhibitors of MITF-driven TRPM1 promoter in melanoma cells. SK-MEL-5 TRPM1 promoter luciferase, 24 h. inhibition, % at 12.5 µM. 0.83% of 330,000 active;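 active means mean inhibition across replicates of 60% or more, whatever share of single replicates reaches that level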
# Peg3 prom inh: inhibitors of Peg3 promoter; AID 588405; 1.7% of 360,000 active; inhibition, % at 20 µM; HeLa PEG-Prom luciferase reporter, luminescence, overnight;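 active means inhibition of at least 50% at 20 µM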
# KKLEB cytotox: CF airway cell cytotoxicity counter-screen. KKLEB CF airway cells viability, ATPlite luminescence, overnight; stronger effect = lower value; cells stimulated with P. aeruginosa culture filtrate. AID 602141. 0.36% of 360,000 active. activity change (cytotoxicity), % at 5 µM;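 active means corrected activity change at or below -50% at 5 µM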
# Shn3 3UTR inh: inhibitors of Schnurri-3 3'UTR reporter in osteoblasts; inhibition, % at 12.5 µM; Clone20 osteoblast Shn3 3'UTR firefly luciferase, 24 h; AID 588674; 0.52% of 360,000 active;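 active means mean inhibition of at least 75% with every replicate also reaching 75%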;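 further: 0% = median of neutral control wells and 100% = pilot-screen positive control compound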
# CF NFkB block: cystic fibrosis NF-kB activation inhibition. AID 588850. inhibition, % at 5 µM. 0.86% of 360,000 active. KKLEB NF-kB-GFP reporter, PAF-induced, GFP fluorescence overnight;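 active means at least 50% inhibition at 5 µM, scaled per plate between neutral and stimulator controls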;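 further: PAF is a Pseudomonas aeruginosa culture filtrate used as stimulus; plate controls were PAF-stimulated DMSO wells for no effect and unstimulated DMSO wells for full effect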
# Starred values were filed as active, the others as inactive; ? = inconclusive; . = not tested or not shown. Only some compounds are listed: those with a hit (about 2.8% of all), similar ones and a draw of the others.
SMILES,HIF-2a block,TRPM1 prom inh,Peg3 prom inh,KKLEB cytotox,Shn3 3UTR inh,CF NFkB block
CCOc1ccc2c(c1)C(=NNC(=O)c1ccncc1)c1cc(OCC)ccc1-2,-126.1,0.2,55.0*,9.8,-8.0,-39.1
N=C1S/C(=C\c2cccc3ccccc23)C(=O)N1c1ccc(F)cc1,2.3,1.1,34.5,-14.0,23.4,17.7
CCN(CC)c1ccc(/C=C2/SC(=O)N(C(C)C)C2=O)o1,23.8,8.8,-23.4,-14.2,96.5*,15.1
COc1ccc2[nH]c3c(c2c1)CCN1C(=O)C(CC(=O)NCCCN(C)C)C[C@H](C(=O)N2CCCCC2)[C@@]31CCc1ccccc1 (some centres not stated),-7.9,-16.0,27.8,-3.6,0.1,5.6
NCC12CC3CC(C1)CC(c1ccc(Br)cc1)(C3)C2,-16.0,-6.6,103.8*,-10.5,47.8,7.9
CCOC(CNCc1cc(C)c2[nH]c3ccccc3c2c1C)OCC,21.8,12.7,74.0*,-18.8,39.3,19.7
CC(C)(C=O)C1=CC(=O)c2ccccc2C1=O,41.9*,38.7,108.4*,-1.3,55.4,-11.5
c1ccc(/N=C2\N=C(Nc3ccccn3)c3ccccc32)nc1,-18.5,53.9,63.6*,-19.4,84.0,1.2
CC(=O)N(Cc1ccc(F)cc1)C1=C(NCc2ccccc2)C(=O)c2ccccc2C1=O,67.7*,97.8*,109.6*,-52.7*,83.1,92.1*
Cc1ccc(-n2cc(CN3CCN(C(=O)c4ncn[nH]4)CC3)c(-c3ccc(F)cc3)n2)cc1,-61.1,-20.9,-36.1,-4.0,-12.4,21.5
c1ccc(COc2ncnc3c2ncn3CCCNCC(c2ccccc2)c2ccccc2)cc1,14.5,.,99.7*,-16.7,30.0,21.4
NC(=S)NN=Cc1nccc2ccccc12,-155.4,38.0,-57.6,-74.4*,79.2,86.7*
Cc1cccc(NC(=O)c2nc[nH]c2C(=O)NCCN(CCNC(=O)c2[nH]cnc2C(=O)Nc2cccc(C)c2)CCNC(=O)c2[nH]cnc2C(=O)Nc2cccc(C)c2)c1,-0.2,30.0,47.6,-20.8,-22.7,7.4
Cc1ccc(-c2nn3c(C)nnc3c3ccccc23)cc1S(=O)(=O)NC(C)c1ccccc1 (configuration not stated),16.8,3.6,18.7,-63.3*,14.3,-85.9
CCc1ccc2c(c1)C1(C(=O)N2)N2CCCC2C(C(=O)c2ccc3ccccc3c2)C12C(=O)Nc1ccccc12 (configuration not stated),-144.7,4.0,104.0*,-24.0,-2.6,1.6
COc1ccccc1NC(=O)/C(C#N)=C/c1cccn1C,-159.8,-29.3,-138.9,3.6,-90.1,-9.7
Cc1cc(-n2c(C)cc(C(=O)COc3ccccc3[N+](=O)[O-])c2C)no1,-178.7,-34.5,-149.6,10.5,-26.6,-9.0
Cc1cc(Br)ccc1NC(=O)CNC(=O)Cc1ccc(S(=O)(=O)N2CCOCC2)s1,-3.2,2.7,3.6,16.1,10.8,-18.2
COc1ccc(CNC(=O)c2cc3c(C)nc4ccccc4c3o2)c(OC)c1,-1.9,.,11.1,-4.9,89.7*,-5.7
O=C(Nc1ccc([N+](=O)[O-])cc1)C(c1ccccc1)c1ccccc1,-4.3,.,51.9*,3.1,9.7,2.2
COCCCNC(=O)C[C@@H]1C[C@@]2(C(=O)OC)CCCCC=C2N(Cc2ccc(Cl)cc2Cl)C1=O,5.9,.,.,.,.,.
CCCCCCCCCC[n+]1cccc2c3ccccc3ccc21,6.7,101.1*,75.0*,-50.2*,84.1,49.3
CC(=O)C1CCC2C3CC=C4CC(SC(=N)N)CCC4(C)C3CCC12C (configuration not stated),-28.6,90.2*,97.0*,1.1,?,5.8
Cc1ccc(/C=C2\SC(=S)N(CCC(=O)N3CCCCC3)C2=O)cc1,22.4,5.3,20.4,10.6,-17.1,17.0
Cc1ccccc1CN1C(=O)c2ccccc2Sc2ccc(C(=O)NCCN3CCOCC3)cc21,19.4,5.2,-13.3,-6.0,15.2,-33.5
SMILES,HIF-2a block,TRPM1 prom inh,Peg3 prom inh,KKLEB cytotox,Shn3 3UTR inh,CF NFkB block
Nc1ccccc1O,-41.6,45.4,-47.2,-3.0,7.8,53.3*
CC(C)(C)C(C(=O)NCc1ccccc1)N1CCN(C(=O)C2CCCO2)CC1 (configuration not stated),8.2,.,.,.,.,.
CCOc1cc(/C=C/C(=O)c2ccc(C)cc2)ccc1OCC(=O)N(C)C,23.4,-4.1,49.4,-53.7*,35.0,24.2
Cc1cccc(C)c1NC(=O)C(C)Sc1n[nH]c(-c2ccncc2)n1 (configuration not stated),4.2,-3.5,-5.7,-0.3,4.3,-1.1
Cc1ccc(-n2c(C)cc(C(=O)COC(=O)c3ccc[nH]c3=O)c2C)cc1C,7.0,-1.3,-221.3,0.4,27.2,3.3
Cc1ccc(C(=O)Nc2ccnc(-c3cccnc3)n2)cc1,-205.3,-34.0,-113.5,20.5,-7.7,-32.2
CSc1nc(S(=O)(=O)c2ccccc2)c(Cl)s1,4.1,-0.1,11.2,-3.0,-11.8,16.4
CC1(C)CC[C@]2(C(=O)n3ccnc3)CC[C@]3(C)[C@H](C(=O)C=C4[C@@]5(C)C=C(C#N)C(=O)C(C)(C)[C@@H]5CC[C@]43C)[C@@H]2C1,90.2*,94.3*,105.8*,-69.9*,94.2*,84.9*
O=C(Nc1cccc(Cl)c1)Nc1nnc(CSCCOc2ccc(Cl)cc2)s1,2.2,67.5*,36.1,-26.2,66.7,43.7
CC(=O)c1cccc(OCc2cc(C(=O)N3C[C@@H](C)O[C@@H](C)C3)no2)c1,-179.0,-67.3,-220.2,10.3,-81.0,-51.2
N#Cc1c(C#N)c(SSc2c(C#N)c(C#N)c(N)n2-c2ccccc2)n(-c2ccccc2)c1N,7.2,92.5*,105.5*,-88.9*,88.6*,88.3*
Cc1cc(C)c(C(=O)/C=C/C=C/c2ccccc2)c(=O)[nH]1,-33.1,-13.5,-31.7,4.4,-7.2,-0.9
Cc1ccc2c(c1)N(C(=O)CCC(=O)NCCCN1CC(C)CC(C)C1)CCO2 (configuration not stated),1.2,7.0,-5.0,19.3,9.8,1.5
C=CC(=O)N1C/C(=C/c2ccccc2)C(=O)/C(=C\c2ccccc2)C1,91.4*,97.3*,105.9*,-42.0,97.3*,81.3*
O=C(CSC1=NS(=O)(=O)c2cc(F)ccc2N1)Nc1ccccc1,5.9,-3.7,6.5,-1.3,-28.7,15.1
